Most compounds without a hit are left out; they make up all but 0.74% or so of the library.
LYPLA1 counter: LYPLA1 (human) inhibition in PME1 counter-screen; O75608; recombinant LYPLA1, FP-Rh probe fluorescence polarization; inhibition, % at 5.9 µM; 320,000 tested, 0.16% active; AID 2174;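 active means inhibition above the mean of all tested compounds plus 3 SD, set per campaign, cut at about 14% in these data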;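 further: inhibitors block serine hydrolase probe labeling of LYPLA1 so polarization falls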
LYPLA2 counter: LYPLA2 (human) inhibition in PME1 counter-screen; O95372; recombinant LYPLA2, FP-Rh probe fluorescence polarization; inhibition, % at 5.9 µM; 320,000 tested, 0.38% active; AID 2177;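 active means inhibition above the screen-wide mean plus 3 SD, limit set per campaign, cut at about 26% in these data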
p97 ATPase inh: blocks human p97 ATPase activity | P55072 | inhibition, % at 8 µM | AID 1481 | 220,000 tested, 0.42% active | recombinant p97 ATPase, Kinase-Glo ATP luminescence, 3 h; in the data active means inhibition above about 15%
Target sequence (P55072 whole entry, looked up): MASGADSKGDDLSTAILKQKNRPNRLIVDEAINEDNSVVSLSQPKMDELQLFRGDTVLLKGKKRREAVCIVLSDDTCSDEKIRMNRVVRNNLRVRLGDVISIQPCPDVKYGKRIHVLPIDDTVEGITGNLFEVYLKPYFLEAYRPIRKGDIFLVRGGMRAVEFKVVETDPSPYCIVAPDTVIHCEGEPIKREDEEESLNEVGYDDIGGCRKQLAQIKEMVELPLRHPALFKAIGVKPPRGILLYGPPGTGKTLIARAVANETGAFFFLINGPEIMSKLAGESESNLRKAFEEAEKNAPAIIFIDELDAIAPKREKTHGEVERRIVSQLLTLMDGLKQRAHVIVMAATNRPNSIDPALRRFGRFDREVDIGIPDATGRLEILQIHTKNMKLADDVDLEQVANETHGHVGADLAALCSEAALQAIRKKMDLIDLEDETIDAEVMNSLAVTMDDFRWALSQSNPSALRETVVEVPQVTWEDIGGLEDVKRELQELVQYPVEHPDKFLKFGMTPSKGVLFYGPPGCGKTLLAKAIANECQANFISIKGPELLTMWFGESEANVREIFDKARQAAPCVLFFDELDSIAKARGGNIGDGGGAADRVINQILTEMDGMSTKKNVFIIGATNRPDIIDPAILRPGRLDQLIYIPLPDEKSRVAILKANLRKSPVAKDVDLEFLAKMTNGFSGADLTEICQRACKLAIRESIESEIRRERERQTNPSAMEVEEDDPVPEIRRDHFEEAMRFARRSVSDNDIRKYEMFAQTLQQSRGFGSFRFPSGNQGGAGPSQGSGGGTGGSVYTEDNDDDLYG
DTT redox prof: compounds producing H2O2 with reducing agent – biochemical, NIH compound library profiling, artefact control for MLSCN library redox annotation, primary screen; DTT-dependent redox cycling H2O2, phenol red/HRP absorbance; 100% = 100 µM peroxide control, 0% = buffer; activation, % at 10 µM; 200,000 tested, 0.03% active;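 active means activation of at least 50% relative to the plate's high and low controls in the primary single-dose screen; inactive means activation below 50%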;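 further: compound incubated with DTT at 0.8 mM final as the reducing agent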
Redox H2O2 DR: generates H2O2 by DTT-dependent redox cycling, confirmed in dose response; shares compounds with DTT redox prof; phenol red-HRP absorbance; EC50, µM; 60 tested, 40% active; AID 1234;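 active means EC50 under a set limit for hydrogen peroxide production with the reducing agent DTT present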
p97 confirm: confirmation of human p97 ATPase inhibitors. shares compounds with p97 ATPase inh. recombinant p97 ATPase, Kinase-Glo ATP luminescence. inhibition, % at 8 µM. 760 tested, 44% active. AID 1517;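 active means percent inhibition of p97 ATPase above a set limit, the primary screen's mean plus 3 SD, cut at about 15% in these data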
LYPLA1 conf: LYPLA1 (human) inhibition, confirmation counter-screen; recombinant LYPLA1, FP-Rh probe fluorescence polarization; shares compounds with LYPLA1 counter; 480 tested, 69% active; inhibition, % at 5.9 µM;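 active means mean inhibition across replicates above the hit cutoff set in the primary screen, cut at about 15% in these data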;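 further: loss of FP-Rh probe labeling of LYPLA1 seen as lower polarization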
LYPLA2 confirm: counter-screen for PME1 inhibitors: confirmation of human LYPLA2 inhibitors; shares compounds with LYPLA2 counter; inhibition, % at 5.9 µM; 1,100 tested, 72% active; recombinant LYPLA2, FP-Rh probe fluorescence polarization;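 active means mean inhibition across replicates above the hit cutoff set in the primary screen, cut at about 26% in these data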;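 further: blocked labeling of the enzyme by serine hydrolase FP-Rh probe lowers polarization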
Hits are given with their value; – = inactive; · = not tested or not shown.

SMILES	LYPLA1 counter	LYPLA2 counter	p97 ATPase inh	DTT redox prof	p97 confirm	others
N#C/C(=C(/O)CCl)c1nc(-c2ccccc2)cs1	–	–	40.0	·	37.9
Cn1c(/C=C/c2ccc(Cl)cc2)c([N+](=O)[O-])c(=O)n(C)c1=O	–	–	·	·	·
OC(CNCCC1C=Nc2ccccc21)Cn1c2ccc(Cl)cc2c2cc(Cl)ccc21 (centres undefined)	–	–	26	–	26
CC(C)(C)OC(=O)NCCCCCNC(=O)c1[nH]cnc1C(=O)Nc1ccon1	–	–	·	·	·
Nc1cc2nsnc2cc1Br	76	87	43	362	·	Redox H2O2 DR=–;LYPLA1 conf=73
CCCCn1c(NS(=O)(=O)c2ccc(C)cc2)c(S(=O)(=O)c2ccccc2)c2nc3ccccc3nc21	–	–	24	97	39	Redox H2O2 DR=–
NC(=O)C1CCN(C2=C(Cl)C(=O)c3ccccc3C2=O)CC1	–	42	–	356	·	Redox H2O2 DR=–;LYPLA2 confirm=36
CCN(CC)S(=O)(=O)c1cccc(C(=O)N/N=C/c2ccc(O)c(O)c2O)c1	–	–	–	–	·
COc1cccc(-n2c(SCc3cc(=O)oc4cc(O)c(O)cc34)nc3ccccc3c2=O)c1	–	–	39.8	–	39.8
CCC(=O)Nc1ccc(N2CCN(C(=O)c3cccs3)CC2)cc1	–	–	–	–	·
CC(C)c1nc2sc3c(=O)[nH]cnc3c2c2c1CCC2	–	–	–	–	·
Cc1cc(C)n2nc(C(=O)OCC(=O)N(C)CC(=O)Nc3ccccc3Cl)nc2n1	–	–	·	·	·
O=C(CCC(=O)N(CC(=O)NC1CCCC1)Cc1ccccc1Cl)Nc1nccs1	–	–	·	·	·
O=C(CCl)Nc1cccc(-c2cnc3ccccc3n2)c1	–	–	17.9	–	34.7
Nc1nc(N2CCOCC2)n[nH]1	·	·	17.2	–	–
COc1ccc(NC(=O)Cn2c([N+](=O)[O-])cnc2C)cc1Cl	–	–	·	·	·
CCN(CC)S(=O)(=O)c1cccc(C(=O)N/N=C(\C)c2ccc(O)cc2O)c1	–	–	22	–	22
CC(C)c1nc2sc3c(=S)nc[nH]c3c2c2c1CCC2	–	–	42.2	·	41.4
Nc1nc(N2CCN(c3ccc(F)cc3)CC2)n[nH]1	–	–	–	–	·
CCCCn1c(NC(=O)c2ccccc2Cl)c(C#N)c2nc3ccccc3nc21	45	58	29	311	40	Redox H2O2 DR=–;LYPLA1 conf=62;LYPLA2 confirm=–
COc1ccc(N(CC(=O)N/N=C/c2cc(Br)c(C)o2)S(=O)(=O)c2ccc(NC(C)=O)cc2)cc1	–	–	15.2	–	–
CC(C)(C)c1cc(=O)n(-c2ccccc2)[nH]1	–	–	34	–	–
O=C(NCc1ccncc1)C1CCN(S(=O)(=O)c2ccccc2)CC1	–	–	·	·	·
O=C(OCC(=O)c1c[nH]c2ccccc12)c1ccc([N+](=O)[O-])s1	–	–	31.2	–	40.1
O=C(CCN1C(=O)c2cccc3cccc(c23)C1=O)N1CCOCC1	–	–	–	–	·
SMILES	LYPLA1 counter	LYPLA2 counter	p97 ATPase inh	DTT redox prof	p97 confirm	others
COc1ccccc1N1CCN(C(=O)CCN2C(=O)c3cccc4cccc(c34)C2=O)CC1	–	–	–	–	·
C=CCn1c(NC(=O)c2ccc(Br)o2)c(S(=O)(=O)c2ccccc2)c2nc3ccccc3nc21	–	–	20	–	–
COc1ccccc1C(=O)NCC(=O)N/N=C/c1ccncc1	–	–	16.2	–	–
O=C(O)c1cc(N/N=C/c2ccc3c(c2)OCO3)ccc1Cl	–	–	–	–	·
S=C(Nc1ccc2nsnc2c1)N1CCCC1	–	–	21	–	–
NS(=O)(=O)c1ccc(N/N=C/c2ccc(O)cc2O)c([N+](=O)[O-])c1	–	–	–	·	·
COc1cc(C(=O)c2nccc3cc(OC)c(OC)cc23)c([N+](=O)[O-])cc1OC	–	–	29.9	–	24.8
OCCCNC(=S)NC1CCCC1	–	–	–	–	·
CCc1ccccc1N1C(=O)C(Cl)=C(N2CCOCC2)C1=O	–	–	·	·	·
Cc1ccc(S(=O)(=O)/N=C2/C=C(Sc3ncn[nH]3)C(=O)c3ccccc32)cc1	–	47	23	120	·	Redox H2O2 DR=12;LYPLA2 confirm=57
O=[N+]([O-])c1c(-c2cn[nH]c2)n[nH]c1-c1cn[nH]c1	–	–	25.4	·	36.4
NS(=O)(=O)c1ccc(N/N=C/c2ccc(O)c(O)c2O)c([N+](=O)[O-])c1	·	·	47.9	·	49.6
CSC1=NC(=O)/C(=C\c2cccc3ccccc23)S1	–	–	15.2	–	–
COc1c(Br)cc(/C=N/n2c(-c3ccccc3)n[nH]c2=S)c(O)c1Br	–	–	·	·	·
COc1ccc(OC)c(CN2CCN(c3ccc(S(=O)(=O)N4CCCC4)cn3)CC2)c1	–	–	·	·	·
c1ccc2c(c1)ncc1cccn12	–	–	–	–	·
Cc1ccccc1CN1C2=NCCCN2c2ccccc21	–	–	15	–	–
CC(=O)Oc1cc2c3c(c1)/C(=C1/SC(=S)NC1=O)C(=O)N3C(C)(C)C=C2C	–	–	25.4	·	44.7
O=c1cc(CN2CCN(S(=O)(=O)c3ccccc3[N+](=O)[O-])CC2)nc2sccn12	–	–	–	–	·
CC(=O)c1sc(C(C)(C)C)cc1NC(=O)/C=C/C(=O)O	–	–	15.2	·	–
O=C(N/N=C/c1c[nH]c2ccc(Br)cc12)c1ccc2c(c1)OCO2	–	–	15.7	–	–
CCCc1cc(C(=O)OCC(=O)N2CCN(c3ccc(OC)cc3)CC2)sc1C	–	–	·	·	·
Cn1c(=O)c2c(nc(NCc3ccccc3)n2C)n(C)c1=O	–	–	–	–	·
Nc1c(C(=O)NCc2ccco2)c2nc3ccccc3nc2n1CCc1ccccc1	·	·	18.1	–	–
CCCC1Nc2ccc(C(=O)O)cc2C2C=CCC12 (centres undefined)	–	–	26	–	–
SMILES	LYPLA1 counter	LYPLA2 counter	p97 ATPase inh	DTT redox prof	p97 confirm	others
O=C(COc1ccccc1)Nc1nnc(S(=O)(=O)Nc2ccccc2)s1	–	–	·	·	·
Cc1noc(C)c1CSCC(=O)Nc1ccc(S(C)(=O)=O)cc1	–	–	·	·	·
C=C1C2(C(=O)Nc3nccs3)CCC(C2)C1(C)C (centres undefined)	–	–	37	–	–
CCN(CCn1cccn1)C(=O)C1CCC(=O)N(CC2CCCCC2)C1 (centres undefined)	–	–	·	·	·
O=C(CCCN1C(=O)/C(=C/c2ccco2)SC1=S)Nc1ccccc1C(=O)O	–	–	22	·	–
O=C(NCCCNC(=O)c1c(Cl)cccc1Cl)c1c(Cl)cccc1Cl	–	–	·	·	·
CSc1nsc(SCc2ccc(Cl)cc2)n1	–	–	26	–	–
Cc1ccc(S(=O)(=O)N2CCOCC2)cc1C(=O)Nc1ccncc1	–	–	·	·	·
